The structures appear in SMILES notation. Compounds without any hit were thinned out: in the full panel of roughly 83,000, 20% have a hit.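 How to read the values: 0–100, growth inhibition (40 = 60% inhibited); 0, no net growth; -100 to 0, cell death (-40 = 40% of starting cells died; -100 = all dead).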 Active and inactive are the calls of the source. The calls were made as follows: active = growth percent below 10; inactive = the rest.

Here are results for 39 compounds from PubChem BioAssay (NCI).

The test system of one test is CAKI-1 renal. Briefly: NCI-60 one-dose screen, 48 h (100 = growth as untreated, 0 = no growth, -100 = all killed). As to conditions: 10 µM unless noted.
With `Cc1ccc2c(c1)n([O-])c1cc(Cl)ccc1[n+]2=O`, the growth was 111% (inactive).

Turning to `CN1/C(=C\C=C\C2=[N+](C)c3ccccc3C2(C)C)C(C)(C)c2ccccc21`, the growth was 23% (inactive).

With `CC/C(=C(\c1ccccc1)c1ccc(OCCNC)cc1)c1ccccc1`, the growth is -68.2% (active).

Consider `CCN(CC)Cc1cc(Nc2c3ccc(Cl)cc3nc3c(C)cccc23)ccc1O`, for which the growth was -41.1% (active).

As to `C=CC[N+]1(CCO)CCN=C1CCCCCCCCCCCCC` (centres undefined), the growth was -47.7% (active).

For the compound `N#Cc1ccc(NC(=O)Nc2ccc(Cc3ccc(NC(=O)Nc4ccc(C#N)cc4)cc3)cc2)cc1`, the growth is 48.5% (inactive).

Take `CC1=NNC(=O)C1C` (centres undefined): the growth was 81.5% (inactive).

As to `O=C(/C=C\c1ccc2ccccc2n1)c1cc(Cl)ccc1O`, the growth is 44.9% (inactive).

Turning to `CCc1ccc(C(c2ccc(CC)cc2)C(Cl)(Cl)CCl)cc1`, the growth is 96.6% (inactive).

On to `C=CCSc1nnc(-c2ccc(C(C)(C)C)cc2)n1-c1cccc(C(F)(F)F)c1`, for which the growth is 32.3% (inactive).

Consider `CSc1ncnc2c1ncn2C1CCCO1` (centres undefined), for which the growth was 79.1% (inactive).

Take `Cc1ccc(/C=C2\Oc3cc(OCC(=O)c4ccc(Cl)cc4)ccc3C2=O)cc1`: the growth is 101% (inactive).

Regarding `Cn1c2c(Cl)c(Cl)ccc2c2ccn3c(=O)c4ccccc4nc3c21`, the growth was 89.1% (inactive).

With `CSc1[nH]c2ncnc(N)c2c1C#N`, the growth was 37.7% (inactive).

As for `CCN(CC)CCCC(C)NCCCNc1cccc2cccnc12` (centres undefined), the growth was 98.4% (inactive).

`CCN(CC)CCCNc1cc(OC)cc2nc3cc(Cl)ccc3nc12`: the growth was -78.7% (active).

Turning to `CCCCCCCCCCNC(=O)CCl`, the growth is -59.4% (active).

For the compound `O=C(O)c1ccc2c(c1Sc1ccccc1)C(=O)c1ccccc1C2=O`, the growth was 84.4% (inactive).

Regarding `CCN(CC)CC(C)Nc1ccc([N+](=O)[O-])c2sc3ccccc3c(=O)c12` (centres undefined), the growth is 18.1% (inactive).

With `Cc1cc2c(cc1C)NC1=C(N2)OC(c2c3ccccc3cc3ccccc23)C1=O` (centres undefined), the growth was 42.5% (inactive).

Take `O=C(Nc1ccc(CN2CCOCC2)cc1)c1[nH]ncc1Nc1ncnc2sccc12`: the growth is 13.2% (inactive).

Consider `CCOC(=O)C(C#N)C1CCCCC1` (centres undefined), for which the growth was 75.5% (inactive).

`Nc1cccc(NC(=O)C(=O)Nc2cccc(N)c2)c1`: the growth was 78.1% (inactive).

Consider `CN(CC(=O)N(Cc1ccc(C2CCCCC2)cc1)c1ccc(C(=O)NO)cc1)S(=O)(=O)c1c(F)c(F)c(F)c(F)c1F`, for which the growth was 87.4% (inactive).

As to `CCN(CC)c1ccc(/C=C/C2=[N+](C)c3ccccc3C2(C)C)cc1`, the growth is -8.77% (active).

As to `CN(C)c1ccc(/C=C(\C#N)c2nc3ccccc3s2)cc1`, the growth is 89.2% (inactive).

On to `CCN(CC)CC(O)CNc1c2ccc([N+](=O)[O-])cc2nc2cc(OC)c(OC)cc12` (centres undefined), for which the growth was 16.3% (inactive).

For `COc1nc2c(cc1S(=O)(=O)c1ccccc1)CCc1c-2cnn1-c1ccc(Cl)cc1`, the growth is 90.8% (inactive).

With `Cc1cc(-c2nc3ccccc3s2)ccc1NC(=O)COc1ccc(Cl)cc1`, the growth was 84.5% (inactive).

As for `N#Cc1c(N)nc(N)nc1Nc1ccc(Br)cc1`, the growth is 80.1% (inactive).

Turning to `CCN(CC)CC(C)(C)C(=O)/C=C/c1ccccc1`, the growth was 49.7% (inactive).

`CNc1cc2nc3cc(NC)c(C)cc3cc2cc1C`: the growth was 7.63% (active).

Consider `O=C(COc1cccc(/C=C2/Oc3ccccc3C2=O)c1)Nc1nccs1`, for which the growth was 37% (inactive).

Regarding `O=C(Cc1ccccc1)c1ccc(Cl)cc1`, the growth was 75.2% (inactive).

Take `O=C(O)c1cccnc1Br`: the growth is 94.1% (inactive).

Another test relates to A498 renal. The description is as above. As to conditions: 10 µM unless noted.
For `Cc1ccc2c(c1)n([O-])c1cc(Cl)ccc1[n+]2=O`, the growth was 87.9% (inactive).

For `CN1/C(=C\C=C\C2=[N+](C)c3ccccc3C2(C)C)C(C)(C)c2ccccc21`, the growth is 1.83% (active).

`CC/C(=C(\c1ccccc1)c1ccc(OCCNC)cc1)c1ccccc1`: the growth was -62.2% (active).

For the compound `CCN(CC)Cc1cc(Nc2c3ccc(Cl)cc3nc3c(C)cccc23)ccc1O`, the growth was -48% (active).

For the compound `C=CC[N+]1(CCO)CCN=C1CCCCCCCCCCCCC` (centres undefined), the growth is 82.6% (inactive).

Regarding `N#Cc1ccc(NC(=O)Nc2ccc(Cc3ccc(NC(=O)Nc4ccc(C#N)cc4)cc3)cc2)cc1`, the growth was 49.5% (inactive).

With `CC1=NNC(=O)C1C` (centres undefined), the growth was 88.6% (inactive).

`COc1nc2c(cc1S(=O)(=O)c1ccccc1)CCc1c-2cnn1Cc1ccccc1`: the growth is 17.6% (inactive).

`O=C(/C=C\c1ccc2ccccc2n1)c1cc(Cl)ccc1O`: the growth was 113% (inactive).

With `CCc1ccc(C(c2ccc(CC)cc2)C(Cl)(Cl)CCl)cc1`, the growth is 81.7% (inactive).

On to `C=CCSc1nnc(-c2ccc(C(C)(C)C)cc2)n1-c1cccc(C(F)(F)F)c1`, for which the growth was 84.7% (inactive).

As for `CSc1ncnc2c1ncn2C1CCCO1` (centres undefined), the growth is 146% (inactive).

Consider `OCC1C2C=CC(C2)C1CO` (centres undefined), for which the growth is 92.5% (inactive).

For `Cc1ccc(/C=C2\Oc3cc(OCC(=O)c4ccc(Cl)cc4)ccc3C2=O)cc1`, the growth was 113% (inactive).

Consider `Cn1c2c(Cl)c(Cl)ccc2c2ccn3c(=O)c4ccccc4nc3c21`, for which the growth was 120% (inactive).

For the compound `CSc1[nH]c2ncnc(N)c2c1C#N`, the growth is 125% (inactive).

In the case of `CCN(CC)CCCC(C)NCCCNc1cccc2cccnc12` (centres undefined), the growth is 81.8% (inactive).

Turning to `C=CC[N+]1(CC)CCN=C1CCCCCCCCCCCCCCCCC` (centres undefined), the growth was -15.6% (active).

For `CCN(CC)CCCNc1cc(OC)cc2nc3cc(Cl)ccc3nc12`, the growth was 14.3% (inactive).

For `CCCCCCCCCCNC(=O)CCl`, the growth was 85.9% (inactive).

For the compound `CCOC(=S)SCc1ccc(Cl)cc1`, the growth is 75.8% (inactive).

Take `O=C(O)c1ccc2c(c1Sc1ccccc1)C(=O)c1ccccc1C2=O`: the growth was 114% (inactive).

Take `CCN(CC)CC(C)Nc1ccc([N+](=O)[O-])c2sc3ccccc3c(=O)c12` (centres undefined): the growth was 29.8% (inactive).

With `Cc1cc2c(cc1C)NC1=C(N2)OC(c2c3ccccc3cc3ccccc23)C1=O` (centres undefined), the growth was 142% (inactive).

As to `O=C(Nc1ccc(CN2CCOCC2)cc1)c1[nH]ncc1Nc1ncnc2sccc12`, the growth is -36.8% (active).

As to `CCOC(=O)C(C#N)C1CCCCC1` (centres undefined), the growth is 117% (inactive).

Turning to `Nc1cccc(NC(=O)C(=O)Nc2cccc(N)c2)c1`, the growth was 89.6% (inactive).

For `CN(CC(=O)N(Cc1ccc(C2CCCCC2)cc1)c1ccc(C(=O)NO)cc1)S(=O)(=O)c1c(F)c(F)c(F)c(F)c1F`, the growth was 95.7% (inactive).

Turning to `CCN(CC)c1ccc(/C=C/C2=[N+](C)c3ccccc3C2(C)C)cc1`, the growth is 50.7% (inactive).

Take `CN(C)c1ccc(/C=C(\C#N)c2nc3ccccc3s2)cc1`: the growth is 112% (inactive).

As for `CCN(CC)CC(O)CNc1c2ccc([N+](=O)[O-])cc2nc2cc(OC)c(OC)cc12` (centres undefined), the growth was -52.9% (active).

Take `COc1nc2c(cc1S(=O)(=O)c1ccccc1)CCc1c-2cnn1-c1ccc(Cl)cc1`: the growth is 82.4% (inactive).

In the case of `Cc1cc(-c2nc3ccccc3s2)ccc1NC(=O)COc1ccc(Cl)cc1`, the growth is 106% (inactive).

With `N#Cc1c(N)nc(N)nc1Nc1ccc(Br)cc1`, the growth was 106% (inactive).

With `CCN(CC)CC(C)(C)C(=O)/C=C/c1ccccc1`, the growth is 68.4% (inactive).

Turning to `CNc1cc2nc3cc(NC)c(C)cc3cc2cc1C`, the growth was 16.5% (inactive).

In the case of `O=C(COc1cccc(/C=C2/Oc3ccccc3C2=O)c1)Nc1nccs1`, the growth was 93.9% (inactive).

As to `O=C(Cc1ccccc1)c1ccc(Cl)cc1`, the growth was 90.9% (inactive).

Regarding `O=C(O)c1cccnc1Br`, the growth is 104% (inactive).
